Assay [1] deals with Aldehyde dehydrogenase, mitochondrial (Homo sapiens) (UniProt P05091). Kind of assay: qHTS for Inhibitors of the Aldehyde Dehydrogenase Family (ALDH2) Primary screen (AID 2061308;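 also: plate controls were vehicle for no effect and reference inhibitor for full effect; nearly all actives have a fitted effect of over 55% in size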). (qHTS replaces the single test concentration by a dilution series.)
Assay [2] concerns the target Retinaldehyde dehydrogenase 3 (Homo sapiens) (UniProt P47895). Kind of assay: qHTS for Inhibitors of the Aldehyde Dehydrogenase Family (ALDH1A3) Primary screen (AID 2061315).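 Also: plate controls were DMSO vehicle for no effect and reference inhibitor for full effect.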
The nature of assay [3]: BET inhibitor-based combinations targeting novel dependencies in MECOM-rearranged (r) AML: SET-2 cell line (AID 2202231). Also: nearly all actives have a fitted effect of over 35% in size. Also: potency is read from the fitted curve at half-maximal effect.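 As to viability: plate controls were DMSO treated cells for no effect and wells without cells for full effect.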 Conditions: SET-2 AML cells viability, CellTiter-Glo luminescence, 48 h; viability: stronger effect = lower value, concentration not given here. The method, boiled down: (§1)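 AML cell lines seeded at 500 cells/well, treated with 11-point dose curves for 48 h. Viability by CellTiter-Glo luminescence, normalised to DMSO and empty wells; activity expressed as AUC and per-cell-line Z-transformed AUC.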

A short description of assay [4]: BET inhibitor-based combinations targeting novel dependencies in MECOM-rearranged (r) AML: OCI-AML3 cell line (AID 2202232). Also: nearly all actives have a fitted effect of over 35% in size. Also: potency is read from the fitted curve at half-maximal effect. Conditions: Potency: OCI-AML3 viability. An outline of the steps: as §1
Assay [5] can be described thus: BET inhibitor-based combinations targeting novel dependencies in MECOM-rearranged (r) AML: MV-4-11 cell line (AID 2202233). Also: potency is read from the fitted curve at half-maximal effect; nearly all actives have a fitted effect of over 45% in size. The method, boiled down: (§2)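 Cells at 500/well were exposed for 48 hr to MIPE v5.0 drugs as 11-point dose curves. Viability was read by CellTiter-Glo luminescence and normalized to DMSO and empty-well controls. Activity was expressed as AUC and per-cell-line Z-AUC.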

Assay [6] in a line: BET inhibitor-based combinations targeting novel dependencies in MECOM-rearranged (r) AML: UCSD-AML1 cell line (AID 2202235). Also: nearly all actives have a fitted effect of over 40% in size. Also: potency is read from the fitted curve at half-maximal effect. An outline of the steps:
as §2

The nature of assay [7]: BET inhibitor-based combinations targeting novel dependencies in MECOM-rearranged (r) AML: AML-191 cell line (AID 2202236; also: potency is read from the fitted curve at half-maximal effect; nearly all actives have a fitted effect of over 35% in size). An outline of the steps: as §1
Assay [8] can be described thus: BET inhibitor-based combinations targeting novel dependencies in MECOM-rearranged (r) AML: AML-194 cell line (AID 2202237; also: nearly all actives have a fitted effect of over 40% in size; also: potency is read from the fitted curve at half-maximal effect). An outline of the steps:
as §1

Assay [9] addresses Aldehyde dehydrogenase 1A1 (Homo sapiens) (UniProt P00352). Kind of assay: qHTS for Inhibitors of the Aldehyde Dehydrogenase Family (ALDH1A1) Confirmatory screens (AID 2061316). Also: nearly all actives have a fitted effect of over 65% in size. Also: potency is read from the fitted curve at half-maximal effect.
A short description of assay [10]: BET inhibitor-based combinations targeting novel dependencies in MECOM-rearranged (r) AML: HNT-34 cell line (AID 2202234). Also: potency is read from the fitted curve at half-maximal effect; nearly all actives have a fitted effect of over 35% in size. An outline of the steps:
as §2

The values below come from PubChem BioAssay (NCATS).

Molecules are shown by their SMILES. Inconclusive results are not listed. A number with no mark means an inactive call. The source made the active and inactive calls. Calls follow the shape of the dose curve; as a rule, active = well fitted curve in the direction sought with a large enough effect; inconclusive = small, poorly fitted or top-dose-only effect, or another doubt; inactive = no such curve, though single readings can be large; an effect the other way counts as inactive or inconclusive.

In general, viability refers to a read-out of living cells in per cent, often relative to untreated cells.

For the compound `Cc1nnc(C[C@@H]2C=C(c3ccc(Cl)cc3)c3ccccc3-n3c(C)nnc32)o1`, the Potency result in [1] and in assay [2] was “inactive” throughout. The Potency was 0.662 µM (active) in assay [3]; 0.332 µM (active) in assay [4]; 0.235 µM (active) in assay [5]; 2.09 µM (active) in assay [6]; 3.32 µM (active) in assay [7]; 5.25 µM (active) in assay [8].

Consider `O=c1c2ccccc2nc2sc(Nc3ccc4c(c3)OCO4)nn12`, for which the Potency result in assay [1] and in assay [2] was “inactive” in each case. The Potency in assay [9] was 5.04 µM (active).

In the case of `COc1cc(-c2cc(-c3ccc(N4CCNCC4)cc3)cnc2C)cc(OC)c1OC`, the Potency entry in assay [1] and in [2] was “inactive” in each case. Further, the viability in assay [3] was 104%. Besides, the Potency in assay [4] was 8.33 µM (active); in [5], 10.5 µM (active).

On to `COc1cc(Nc2ncc(F)c(Nc3ccc4c(n3)N(COP(=O)(O)O)C(=O)C(C)(C)O4)n2)cc(OC)c1OC`, for which the Potency result in [1], in [2] and in assay [4] was “inactive” each time. In addition, the Potency is 13.2 µM (active) in assay [3]; 0.833 µM (active) in [5]; 2.09 µM (active) in assay [10]; 2.63 µM (active) in assay [6]; 3.72 µM (active) in assay [7].

For the compound `Cc1c(C(=O)OCC(C)(C)C)[nH]c2c1C(=O)CC(c1ccco1)C2` (stereo not given), the Potency result in assay [1] and in assay [2] was “inactive” each time. Further, the Potency in assay [9] is 0.896 µM (active).

For `COCCNCCCn1c(C(=O)CF)c(-c2ccc(C)cc2)c2c(N)ncnc21`, the Potency result in [1], in assay [2] and in assay [6] was “inactive” in each case. Moreover, the viability in assay [3] was 101%. For the same compound, the Potency in [4] is 0.059 µM (active); in assay [5] it was 3.32 µM (active).

With `COc1cc(Oc2ccnc3cc(OC)c(OC)cc23)ccc1NC(=O)NC(C)c1nccs1` (stereo not given), the Potency entry in assay [1], in assay [2] and in assay [6] was “inactive” in each case. Besides, the Potency in [3] is 10.5 µM (active); in assay [4], 10.5 µM (active); in [5], 11.8 µM (active); in assay [10] it was 13.2 µM (active); in assay [8], 13.2 µM (active).

For `C=CC(=O)N1CCC(Oc2cc3c(Nc4ccc(Cl)c(Cl)c4F)ncnc3cc2OC)CC1`, the Potency result in assay [1] and in [2] was “inactive” throughout. In addition, the Potency is 20.9 µM (active) in assay [3], 13.2 µM (active) in [4], 10.5 µM (active) in assay [5] and 16.6 µM (active) in assay [10].

Turning to `C[C@H]1[C@H](O)O[C@@H]2O[C@@]3(C)CC[C@H]4[C@H](C)CC[C@@H]1[C@@]24OO3`, the Potency result in assay [1] and in assay [2] was “inactive” each time. Further, the Potency was 1.32 µM (active) in assay [3]; 1.18 µM (active) in [4]; 0.662 µM (active) in assay [5]; 1.18 µM (active) in assay [10]; 3.32 µM (active) in assay [6]; 2.95 µM (active) in assay [7]. In assay [8], the Potency was 4.68 µM (active).

In the case of `C=CC(=O)Nc1ccc2ncnc(Nc3cccc(Br)c3)c2c1`, the Potency entry in assay [1] and in assay [2] was “inactive” each time. For the same compound, the Potency in assay [3] was 26.3 µM (active); in [4] it was 11.8 µM (active); in assay [5] it was 7.42 µM (active); in [6], 8.33 µM (active); in assay [7] it was 8.33 µM (active); in assay [8] it was 11.8 µM (active).

Consider `CN1CCN(C(=O)c2ccc(-c3cnc4c(O)ccc(C(=O)O)c4c3)cc2)CC1`, for which the Potency result in assay [1], in assay [2] and in [9] was “inactive” each time.

Consider `CCC(=O)Nc1cccc(Oc2nc(Nc3ccc(N4CCN(C)CC4)cc3OC)ncc2Cl)c1`, for which the Potency entry in assay [1], in assay [2] and in assay [6] was “inactive” each time. In addition, the Potency is 20.9 µM (active) in assay [3]; 14.8 µM (active) in assay [4]; 7.42 µM (active) in assay [5]; 11.8 µM (active) in [10]; 18.6 µM (active) in assay [7]; 23.5 µM (active) in assay [8].

Turning to `COC(=O)c1ccccc1-c1ccc(/C=c2\sc3nc4cc(Br)cnc4n3c2=O)o1`, the Potency result in assay [1] and in assay [2] was “inactive” throughout. Further, the Potency in assay [9] was 11.3 µM (active).

As to `C[C@@H]1COCCN1c1cc(C2(S(C)(=N)=O)CC2)nc(-c2ccnc3[nH]ccc23)n1` (stereo not given in full), the Potency result in assay [1] and in assay [2] was “inactive” each time. Moreover, the Potency in [3] is 2.63 µM (active); in assay [4], 1.86 µM (active); in assay [5] it was 2.35 µM (active); in [10], 4.68 µM (active); in assay [8], 5.25 µM (active).

Regarding `Nc1[nH]nc2nnc(-c3c(-c4ccccc4)nn4ccccc34)cc12`, the Potency entry in assay [1], in assay [2], in assay [6] and in assay [8] was “inactive” each time. Further, in [3], the viability is 111%. In addition, the values for the Potency in assay [4], in [5] and in assay [7] were 14.8 µM (active), 10.5 µM (active) and 18.6 µM (active), respectively.

In the case of `COc1cccc(Nc2ncnn3ccc(CN4CC[C@@H](N)[C@H](O)C4)c23)c1`, the Potency result in [1] and in assay [2] was “inactive” each time. The viability in assay [3] is 90.8%. Also, the Potency was 14.8 µM (active) in assay [4]; 0.296 µM (active) in assay [5]; 1.32 µM (active) in [10]; 4.17 µM (active) in assay [6]; 4.68 µM (active) in assay [7].

Turning to `CN1CCN(C2CCC(n3cc(-c4ccc(Oc5ccccc5)cc4)c4c(N)ncnc43)CC2)CC1` (stereo not given), the Potency result in assay [1] and in [2] was “inactive” in each case. Besides, the Potency is 20.9 µM (active) in assay [3]; 13.2 µM (active) in [4]; 0.235 µM (active) in assay [5]; 7.42 µM (active) in assay [6]; 9.34 µM (active) in assay [7]; 8.33 µM (active) in assay [8].

For `C[C@H]1[C@@H](OC(=O)CCC(=O)O)O[C@@H]2O[C@@]3(C)CC[C@@H]4[C@H](C)CC[C@@H]1[C@@]24OO3`, the Potency entry in assay [1] and in assay [2] was “inactive” throughout. Further, the Potency is 3.72 µM (active) in assay [3]; 4.17 µM (active) in [4]; 1.66 µM (active) in assay [5]; 2.95 µM (active) in [10]; 5.25 µM (active) in assay [7]; 9.34 µM (active) in [8].

For `CO[C@H]1C[C@@H]2CC[C@@H](C)[C@@](O)(O2)C(=O)C(=O)N2CCCC[C@H]2C(=O)O[C@H]([C@H](C)C[C@@H]2CC[C@@H](OC(=O)C(C)(CO)CO)[C@H](OC)C2)CC(=O)[C@H](C)/C=C(\C)[C@@H](O)[C@@H](OC)C(=O)[C@H](C)C[C@H](C)/C=C/C=C/C=C/1C`, the Potency entry in assay [1] and in [2] was “inactive” each time. For the same compound, in [3], the Potency is 0.091 µM (active).

For `C=CC(=O)Nc1ccc2ncnc(Nc3ccc(OCc4cccc(F)c4)c(Cl)c3)c2c1`, the Potency entry in assay [1] and in [2] was “inactive” in each case. Also, the Potency in assay [3] was 10.5 µM (active); in assay [4], 5.9 µM (active); in assay [5], 6.61 µM (active); in [10], 6.61 µM (active); in assay [6], 7.42 µM (active); in [7], 7.42 µM (active). The Potency in assay [8] is 8.33 µM (active).
